Test results published in ChEMBL document CHEMBL3433997, “St. Jude Leishmania screening dataset” (2016).

Assays:
Format in all cases: functional
[1] = molecular target: Solute carrier family 2, facilitated glucose transporter member 1 (Homo sapiens) (UniProt P11166); assay: ST_JUDE_LEISH: Cytotoxicity at 2uM final concentration against transgenic Leishmania Mexicana promastigotes LmGLUT1 that are glucose transport deficient and complemented with the human glucose transporter GLUT1. Activity is measured by DNA content using SYBR green in vitro
Chain of Solute carrier family 2, facilitated glucose transporter member 1 (Homo sapiens) (P11166 whole entry): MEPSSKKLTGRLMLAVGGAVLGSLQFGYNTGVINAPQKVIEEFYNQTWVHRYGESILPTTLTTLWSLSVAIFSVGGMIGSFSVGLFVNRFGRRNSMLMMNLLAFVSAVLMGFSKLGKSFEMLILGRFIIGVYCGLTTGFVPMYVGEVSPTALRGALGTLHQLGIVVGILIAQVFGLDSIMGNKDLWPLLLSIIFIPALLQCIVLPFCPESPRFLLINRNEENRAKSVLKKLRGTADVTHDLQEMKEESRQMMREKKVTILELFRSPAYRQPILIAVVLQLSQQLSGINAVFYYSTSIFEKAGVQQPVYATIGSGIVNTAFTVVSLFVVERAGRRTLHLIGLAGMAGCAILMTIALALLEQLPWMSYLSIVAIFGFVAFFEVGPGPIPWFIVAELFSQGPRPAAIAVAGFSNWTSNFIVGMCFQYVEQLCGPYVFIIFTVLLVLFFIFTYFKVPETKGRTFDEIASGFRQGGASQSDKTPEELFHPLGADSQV

[2] = molecular target: Hexose transporter 1 (Plasmodium falciparum) (UniProt O97467); assay: ST_JUDE_LEISH: Cytotoxicity at 2uM final concentration against transgenic Leishmania Mexicana promastigotes LmPfHT that are glucose transport deficient and complemented with the Plasmodium falciparum hexose transporter. Activity is measured by DNA content using SYBR green in vitro
[3] = molecular target: Glucose transporter (Leishmania mexicana) (UniProt O61059); assay: ST_JUDE_LEISH: Cytotoxicity at 2uM final concentration against transgenic Leishmania Mexicana promastigotes LmGT2 that are glucose transport deficient and complemented with the L. Mexicana glucose transporter 2. Activity is measured by DNA content using SYBR green in vitro

| Compound | inhibition [1] [%] | inhibition [2] [%] | inhibition [3] [%] |
| --- | --- | --- | --- |
| CC(C)CC(C)NC(=O)C1Cc2c([nH]c3cc(Cl)ccc23)C2(CCN(CCc3ccccc3)CC2)N1 (stereo not given) | 6.97 | 7.27 | 4.34 |
| CNC(=O)c1cnc(Nc2ccc(OCC(O)CN(C)C)cc2)nc1Nc1cccc(OC(C)C)c1 (stereo not given) | 2.84 | -0.45 | 1.38 |
| CN(CCCCCN1CCC(NC(=O)Nc2ccc(C(F)(F)F)cc2)C1)C(=O)/C=C/c1ccc(Cl)c(Cl)c1 (stereo not given) | 3.11 | 2.11 | 2.97 |
| O=C(NCc1cccc2ccccc12)c1ccc(CNC2CCN(Cc3ccccc3)CC2)cc1 | 1.65 | 2.12 | 4.22 |
| Cc1ccc(NC(=O)c2ccc(CN3CCCN(Cc4cccc(O)c4)CC3)cc2)cc1 | -1.8 | -0.37 | 1.37 |
| CC(C)c1ccc(NC(=O)c2ccc(CN3CCCN(CC4CCCCC4)CC3)cc2)cc1 | 3.95 | 2.01 | 5.69 |
| COc1ccc(-c2cc(-c3ccc(S(C)(=O)=O)cc3)cnc2N)cn1 | 1.1 | 0.74 | 3.66 |
| OC(CNCc1ccccc1OCc1ccccc1)c1cccc(Br)c1 (stereo not given) | 4.31 | 4.13 | 2.24 |
| Cc1ccccc1N1CCN(c2ccc(C(=O)NC(C)C)cn2)CC1 | 0.52 | -0.59 | -1.79 |
| CN(C)CCCOc1cccc(NC(=O)Nc2ccc(-c3ccccc3)cc2)c1 | -1.01 | -1.23 | -3.41 |
| Cc1cc(Nc2cccc(C(F)(F)F)c2)nc(NCc2ccccc2)n1 | 29.6 | 42.8 | 10.1 |
| COc1ccc(CNCc2ccc(-c3ccc(CNCCc4ccccc4)cn3)cc2)cn1 | 0.68 | -0.51 | 1.46 |
| O=S(=O)(Nc1cccc(CCN2CCC(N3CCCCC3)CC2)c1)c1cccc2cccnc12 | 0.25 | 0.35 | -2.07 |
| NS(=O)(=O)CCc1cccc(Nc2nccc(-c3c(-c4cccc(NC(=O)c5c(F)cccc5F)c4)nn4ccccc34)n2)c1 | 4.25 | 8.18 | 1.61 |
| Cc1ccc(-c2cc(C(=O)Nc3ccc(S(=O)(=O)N4CCCCC4C)cc3)n[nH]2)c(O)c1 (stereo not given) | -0.81 | -0.31 | -0.79 |
| CN(C)Cc1ccc(-c2cccc(NC(=O)c3ccc(Cl)cc3)c2)cc1 | -2.32 | -0.06 | 0.23 |
| CCOc1ccc2ccccc2c1C(=O)Nc1cc(C)nn1-c1nc(C)cc(=O)[nH]1 | 49.6 | 44.4 | 20.4 |
| COc1cccc2cc(C(=O)N[C@@H](CC(C)C)C(=O)N[C@H](C=NN3CCOC3=O)CC(C)C)oc12 | 2.15 | 4.14 | 1.9 |
| Clc1ccc2c(N3CCN(CCN4CCN(c5ccnc6cc(Cl)ccc56)CC4)CC3)ccnc2c1 | 0.09 | 0.23 | 0.08 |
| Cc1ccc(Nc2nc(NN=Cc3ccc(-c4ccc([N+](=O)[O-])cc4)o3)nc(N3CCOCC3)n2)cc1Cl | -1.18 | -1.96 | -0.54 |
| COc1cc(CNCCCNc2nc3ncccc3[nH]2)c2[nH]cc(Br)c2c1 | 23.9 | 43.1 | 21.6 |
| COc1ccc2nccc([C@@H](O)CN3CCC(NCCOc4cc(C(F)(F)F)ccc4F)CC3)c2c1 | 21.5 | 33.3 | 14.4 |
| Cc1ccc(-c2ccn(Cc3ccc(OCc4ccccc4)cc3)n2)cn1.Cc1ccc(-c2ccnn2Cc2ccc(OCc3ccccc3)cc2)cn1 | 0.13 | 0.76 | 0.25 |
| CC1CN(c2cccc3c2nc(-c2cncc(C#N)c2)n3CCNCc2ccccc2)CC(C)O1 (stereo not given) | 3.09 | 2.38 | 2.56 |

| Compound | inhibition [1] [%] | inhibition [2] [%] | inhibition [3] [%] |
| --- | --- | --- | --- |
| CC[C@H](C)CNC(=O)c1cncc(-c2ccc(CN(C)C3CCN(C)CC3)cc2)c1 | 3.57 | 3.62 | 5.08 |
| O=C(c1cccc(COc2ccc3c(c2)CCN(C2CCCC2)CC3)c1)N1CCN(c2ccncc2)CC1 | 8.85 | 5.59 | 7.88 |
| Cc1ccc2sc(N(CCCn3ccnc3)C(=O)c3ccco3)nc2c1C | 0.64 | 2.76 | 2.79 |
| CN1CCC(NCc2ccc(-c3ccc(S(=O)(=O)NCc4ccccc4)c(F)c3)cc2)CC1 | 12.7 | 13.2 | 7.68 |
| CCOc1c(CCNCCCCNCCc2ccc3ccccc3c2OCC)ccc2ccccc12 | 111 | 112 | 111 |
| O=C(Nc1ccc(C(F)(F)F)cc1)c1ccc(S(=O)(=O)NCC2CCCN(CC3CCCCC3)C2)cc1 (stereo not given) | 2.94 | 2.24 | 1.65 |
| COc1ccc2nccc([C@@H](O)CN3CCC(NC(=O)c4[nH]c5ccccc5c4-c4ccccc4)CC3)c2c1 | 28.3 | 49.7 | 12.8 |
| CCC(CC)n1cc2c(ccc3nc(N)nc(N)c32)n1 | -1.92 | -0.91 | -4.05 |
| COc1ccc(C2CC(=O)C3=C(C2)NC(C)=C(C(=O)OC(C)C)C3c2cccc(O)c2)cc1OC (stereo not given) | 4.15 | 1.12 | 1.71 |
| Cc1ccc(Nc2nc(C)cc(NCc3ccc(-n4ccnc4)cc3)n2)cc1 | 5.83 | 10.8 | 10.4 |
| COc1cccc(C(=O)NC(C=Cc2ccccc2)c2cc(Cl)c3cccnc3c2O)c1 (stereo not given) | 2.89 | 2.04 | 2 |
| N#Cc1ccc(NC(=O)Nc2ccc3c(c2)CCN(C2CCC2)CC3)cc1 | 5.18 | 4.41 | 3.26 |
| COc1ccc(C(=O)O)cc1OCc1ccccc1 | 0.41 | -0.29 | 0.75 |
| Oc1ccc(CN2CCC(NCc3cccc(C(F)(F)F)c3)CC2)cc1 | 11.3 | 13.7 | 13.7 |
| N=c1n(CCN2CCCCC2)c2ccccc2n1CC(=O)c1cccc([N+](=O)[O-])c1 | 2.8 | 4.32 | 0.59 |
| CCc1cn2c3c(cc(C(=O)N[C@@H](Cc4ccccc4)[C@H](O)CNC4CCOCC4)cc13)N(C)S(=O)(=O)C2 | 0.25 | 1.65 | -0.23 |
| Cn1c(NC(=O)C2CCC(CNC(=O)c3ccc(O)c(-c4ccc(Cl)c(Cl)c4)c3)CC2)nc2ccccc21 (stereo not given) | 0.88 | 0.39 | 0.36 |
| COc1ccc(-c2ccc([N+](=O)[O-])cc2C(=O)NCC(C)Oc2ccc(C(F)(F)F)cc2)cc1 (stereo not given) | -0.75 | -1.3 | -3.99 |
| Cc1cc(N[C@@H](CC(C)C)C(=O)Nc2ccccc2)nc(NCc2ccccc2C)n1 | 8.7 | 8.35 | 5.01 |
| COc1ccc(N2CCN(CCCCNC(=O)c3ccc(NC(=O)c4ccc(Cl)cc4)cc3)CC2)c(C)c1 | 10.4 | 8.02 | 9.07 |
| O=C(NCCCCCN1CCC(c2c[nH]c3ccccc23)CC1)Nc1ccc(Cl)cc1Cl | 2.57 | 2.01 | 2.92 |
| COc1cc(NC(=O)N2CCc3ccc(OCCN(C(C)C)C(C)C)cc32)cc(C(F)(F)F)c1 | 1.98 | 1.73 | 2.06 |
| CCN(CC)Cc1cc(NC(=O)c2ccccc2O)ccc1Oc1ccc(Cl)cc1 | 2.02 | 0.32 | 1.46 |
| CCOC(=O)c1ccc(N2CCCCC2)c(NC(=O)C(Cl)(Cl)Cl)c1 | -2.66 | -0.39 | -1.19 |

| Compound | inhibition [1] [%] | inhibition [2] [%] | inhibition [3] [%] |
| --- | --- | --- | --- |
| CC(C)(C)OC(=O)[C@H](CC(N)=O)NC(=O)c1ccc(-c2ccc(-c3nc4cc(C(F)(F)F)ccc4[nH]3)s2)cc1 | 5.01 | 3.22 | 1.57 |
| Cn1cnc2c(Nc3ccncc3)nc(-c3ccc4ccccc4c3)nc21 | -0.3 | 0.97 | -0.56 |
| COc1cccc(NC(=O)[C@H](C(C)C)n2c(=O)[nH]c3ccccc3c2=O)c1 | 1.34 | 0.97 | 5.04 |
| CCNc1cc(C(=O)N[C@@H](Cc2ccc(F)c(F)c2)[C@H](O)CNC2CCCCC2)cc(N2CCCCS2(=O)=O)c1 | 1.98 | 0.24 | 0.91 |
| CCCCN1CCCC[C@H]1[C@@H](O)c1ccnc2ccc(OCC)cc12 | 2.63 | 3.12 | 3.68 |
| CC(C)c1ccc(NC(=O)c2cccc(CN3CCCN(Cc4cccc(O)c4)CC3)c2)cc1 | 15.4 | 12 | 7.67 |
| CC(C)c1cccc(OCC2CCN(c3ncc(C(=O)NC4CC4)cc3Cl)CC2)c1 | 1.56 | -0.04 | -0.2 |
| C=CCN1C(=O)C(C(C)=O)=C(O)C1c1ccccc1 (stereo not given) | -0.92 | -4.02 | 0.66 |
| CS(=O)(=O)CCNCc1cccc(-c2ccc3c(Nc4cc(O)c(Cl)cc4F)ccnc3c2)c1 | 6.47 | 4.71 | 2.65 |
| O=C(Nc1ccc2nc3n(c(=O)c2c1)CCCCC3)C(=O)N1CCC(Cc2ccccc2)CC1 | -0.67 | 0.77 | -0.44 |
| Fc1ccc2[nH]ccc(=NN=Cc3ccccc3Cl)c2c1 | -0.64 | 0.73 | 1.87 |
| COc1ccc(CN2CCCN(Cc3ccc(C(=O)Nc4ccc(Cl)cc4)cc3)CC2)cc1 | 4.35 | 5.51 | 6.65 |
| CC(C)C[C@H](NC(=O)c1ccc(OCCN2CCOCC2)cc1)C(=O)N[C@H](/C=N/NC(=O)c1ccccc1)CCc1ccccc1 | 3.15 | 5.83 | 2.03 |
| O=C(/C=C/c1ccc(Cl)c(Cl)c1)N1CCC(NCc2ccc3[nH]ccc3c2)CC1 | 4.05 | 4.06 | 0.76 |
| CC(C)c1sc(N2CCN(C)CC2)nc1C(=O)NCCc1ccc(Cl)c(Cl)c1 | 2.62 | 2.93 | 2.34 |
| CC(C)(C)OC(=O)Nc1cccc(-c2csc(NC(=N)N)n2)c1 | 0.85 | 0.42 | -0.52 |
| O=C(n1c(-c2cc3ccccc3n2C(=O)C(F)(F)F)cc2ccccc21)C(F)(F)F | 4.6 | 1.94 | -0.64 |
| Cc1noc(C)c1-c1ccc2c(Nc3cccc4c3-c3ccccc3C4=O)c(C(=O)NCc3ccccc3I)cnc2c1 | 3.15 | 2.33 | 6.11 |
| CC[C@H]1CN(Cc2ccccc2Br)CC[C@H]1CCCc1ccnc2ccc(O)cc12 | 3.62 | 5.03 | 2.43 |
| Cc1ccc(NC(=O)Nc2ccc(Cl)cc2)cc1-c1ccc(C(=O)Nc2ccncc2)cc1 | 2.15 | 1.58 | 0.65 |
| CCOc1cc(C(=O)NC2CCN(Cc3ccccc3)CC2)ccc1-c1nc2cc(Cl)ccc2[nH]1 | 4.1 | 5.59 | 3.09 |
| COc1ccc(-c2ccc(NC(=O)c3ccc(C#N)cc3)cc2)cc1CN1CCCC1 | 1.22 | 0.11 | -3.17 |
